Among the data in PMC12136788 are binding signal values, retold here.

Sequences and labels used below:
T1: UNK ZnF1-3 (human, UniProt Q9C0B0 31-174)
T1 sequence: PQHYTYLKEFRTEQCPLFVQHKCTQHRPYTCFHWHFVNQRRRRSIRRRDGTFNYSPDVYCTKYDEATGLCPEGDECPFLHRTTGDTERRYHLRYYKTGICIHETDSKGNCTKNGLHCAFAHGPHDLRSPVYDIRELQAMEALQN

B1: chr5:145543945:145543946:-_ENSG00000133706_ENST00000545646|hu_mus|FALSE|FALSE (ssRNA)
RNA: GGGAGUUCUACAGUCCGACGAUCCUGAACGGCCAGUGGUGGGAAAUAAUCAAGCCAGUGCUCUGCUUCAGAAAACUUCACUAUGUCGUCAUCAGAGAGCCCAAGGGAUUUCAUAAUGUCCCACUGGUACUUAGAAGAUCCUGCCAACAGAGGAUUGAGCAUCA
B2: chr7:141445308:141445309:+_ENSG00000106028_ENST00000265304|hu_hu|hu_hu_hu_mus_False|28_98 (ssRNA)
RNA: GGGAGUUCUACAGUCCGACGAUCUAUGAUUGUUGUUGCUUGUCGCCUCACAUUGUUUUUAUCCAUGUACUCGCCAUAGUCCACUUUCCCUUCCACAAAUAUACGAGACCCCUUUUUCACAUACUGAUAUGCCACAUCUCUGAGCAACAGAGGAUUGAGCAUCA
B3: 39165641_39167405_4275_CDS_ENSMUSG00000037475_ENSMUST00000047037|mouse|control|control (ssRNA)
RNA: GGGAGUUCUACAGUCCGACGAUCUGAAGAGUCCUUGAGAUCGAUGAGACUGUCCUUUACUGUGGAGGAAUGUGAUGGAGAAGGAUGACUAUCAAUUUUGCGGCGUUUUUGUUCCCUGUCAGGCUCCGAGAUAUCUGAUCGGGGCAACAGAGGAUUGAGCAUCA
B4: 11472005_11472125_940_CDS_ENSG00000105520_ENST00000251473|human|control|control (ssRNA)
RNA: GGGAGUUCUACAGUCCGACGAUCCUUGCAGGGGAAGGCGCGGCGCGCGGCGGCCACGAGGCUGGGACUGCCAGCGCAGGCACCCUGGUCAGUGACAAAGCGGUCGGGACCUGGCCGAUCCGGAGAAGGUGGCAGGCAGCCCAGCAACAGAGGAUUGAGCAUCA
B5: chr8:114060920:114060921:+_ENSMUSG00000033545_ENSMUST00000095176|mus_hu|FALSE|FALSE (ssRNA)
RNA: GGGAGUUCUACAGUCCGACGAUCCCACUUCUCAGCAGCAGGGGGAGGGCUGGGCGAGCAUAAAGGGGGAGGGAGUCAAAAAGGAGACCCGGAGGGAGAAAAGGAAAAAAAGCAAAAGGAAAAAAGGAAAAAACCCGCGGGGCGCAACAGAGGAUUGAGCAUCA
B6: chr9:58044877:58044878:-_ENSMUSG00000051243_ENSMUST00000114144|mus_hu|FALSE|FALSE (ssRNA)
RNA: GGGAGUUCUACAGUCCGACGAUCUCCCAGAGGCUGGGAAGGGGGUGUUAGCACCAGACCCGAAAUGUCGCUGUCUUUGAAAACAACGAAAACAGGAAAAUCUGAGCGCGGAGCUGAAAGGCGCCCCAGGCACCGGGCUGGACUCAACAGAGGAUUGAGCAUCA
B7: chr11:46405157:46405158:+_ENSG00000110492_ENST00000395566|hu_hu|hu_hu_hu_mus_False|28_98 (ssRNA)
RNA: GGGAGUUCUACAGUCCGACGAUCCCCUCCCCACUUUGGCUGGGGAGUGUGGGCGUGAGAGGACAGGCGUGAUUGACAGAGCUGACAGGAAGACAAAAGGCACUGGUGGGUCACAUCUUGGGCCUGUGGGAGAGGAGGGCUCCGCAACAGAGGAUUGAGCAUCA
B8: chr8:114060920:114060921:+_ENSMUSG00000033545_ENSMUST00000095176|mus_mus|FALSE|FALSE (ssRNA)
RNA: GGGAGUUCUACAGUCCGACGAUCCGGGUGGAGGUCUGGGCGAACAUAAAGGCGGAGGGUUGGGGUUGGGGAGAGUCACAAAAGAGCCCCGAGGGGAGAAAAAUGAAAAAAGGUGAGGGGGGGAAUCCUCAAAAAAAAUCCGCGCAACAGAGGAUUGAGCAUCA
B9: chr11:87793471:87793472:-_ENSMUSG00000020483_ENSMUST00000020775|mus_mus|mus_mus_mus_hu_False|68_108 (ssRNA)
RNA: GGGAGUUCUACAGUCCGACGAUCUGGGGGCUGGGGAAAAAGAAUAAGCUGGAUCCCCCACCCCCCCACAGUGUCAACCCUACACGAGAGUUUUGAAGGCGACUCAUGAAAAUCAGCAGCUCAAACGGCAAUGACCACCCCACCCAACAGAGGAUUGAGCAUCA

The full ranking holds about 24,000 sequences; the median of “enrichment r” is about 0.99, and the highest 2% start at about 3.7. The sample holds the highest values, similar sequences and a random draw of the others, so the mix is not that of the screen.

The target of this test is T1, UNK ZnF1-3. Kind of test: nsRBNS (natural sequence RNA bind-n-seq); RBNS binding buffer (assumed for nsRBNS): 25 mM Tris pH 7.5, 150 mM KCl, 3 mM MgCl2, 0.01% Triton X-100, 500 ug/ml BSA, 20 U/ml SUPERase-In, 4 C; UNK is unkempt and MSI1 is Musashi-1; names of the RNAs are library labels; protein concentration not given here; high values mean tight binding.
For B1, the binding signal is 0.979 enrichment R.

B2: the binding signal worked out at 0.605 enrichment R.

As for B3, the binding signal amounted to 1.19 enrichment R.

Take B4: the binding signal was determined as 0.958 enrichment R.

B5 yielded a binding signal of 5.92 enrichment R.

Molecule B6 showed a binding signal of 1.01 enrichment R.

B7 showed a binding signal of 2.01 enrichment R.

The molecule B8 displayed a binding signal of 4.66 enrichment R.

With B9, the binding signal was 1.65 enrichment R.
